For 9 compounds, growth inhibition results are on record in PubChem BioAssay (NCI).

Compounds without any hit were thinned out: in the full panel of roughly 79,000, 15% have a hit. Values without a mark were called inactive. Activity calls are given as the source filed them. No stated cut-off is given here; in the data, active means growth inhibition above about 70%; inactive means the rest.

The nature of experiment [1]: NCI Yeast Anticancer Drug Screen. Data for the rad50 strain (AID 155).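 Further: 0% = growth of vehicle-only cultures of the same strain.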 The conditions noted are these: S. cerevisiae rad50 strain growth inhibition, active compounds read high. The essentials:
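Growth of the mutant yeast was measured after compound exposure and referenced to vehicle-treated cultures.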

A short description of experiment [2]: NCI Yeast Anticancer Drug Screen. Data for the mec2-1 strain (AID 157). Conditions: S. cerevisiae mec2-1 strain, active compounds read high. A digest of the protocol: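 Strain: mec2-1 (DNA repair/cell cycle alteration). Compound exposure, then growth measured; inhibition expressed relative to vehicle.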
A short description of experiment [3]: NCI Yeast Anticancer Drug Screen. Data for the sgs1 mgt1 strain (AID 161).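 Further: 0% = growth of cultures given vehicle only.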 The conditions noted are these: S. cerevisiae sgs1 mgt1 strain, active compounds read high. A digest of the protocol: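 Mutant yeast exposed to compound; growth scored against vehicle-only wells.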
A short description of experiment [4]: NCI Yeast Anticancer Drug Screen. Data for the cln2 rad14 strain (AID 165).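 Further: 0% = growth equal to vehicle treated cultures.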 Conditions: S. cerevisiae cln2 rad14 strain, active compounds read high. The essentials:
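Compounds are applied to the cln2 rad14 yeast strain, and growth is then compared with that of vehicle-treated cultures to give inhibition.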

The nature of experiment [5]: NCI Yeast Anticancer Drug Screen. Data for the bub3 strain (AID 167). Conditions: S. cerevisiae bub3 mutant strain, active compounds read high. The essentials: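 Whole-cell yeast assay. The mutant strain was incubated with compounds, and growth inhibition was determined by comparison with vehicle-treated cells.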
Experiment [6] can be described thus: NCI Yeast Anticancer Drug Screen. Data for the mlh1 rad18 strain (AID 175). Conditions: S. cerevisiae mlh1 rad18 strain growth inhibition, active compounds read high. The essentials: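 Read-out is yeast growth inhibition, calculated against vehicle-only controls. The compound was applied to a strain engineered with DNA damage repair alterations.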
Where [7] appears, read: at 5.0 µM (retest, dose inferred, filed as 0.5).
The mark [8] stands for this setting: at 50.0 µM (retest, dose inferred, filed as 5.0).

For `COc1ccc(/C=C(\C#N)c2ccccc2)cc1OC`, the growth inhibition in experiment [1] (setting [7]) was 0%; in experiment [1] (setting [8]) it was 55%; in experiment [1] (at 50.0 µM), 86.6% (active); in experiment [2] (setting [7]) it was -18%; in experiment [2] (setting [8]), 29%; in experiment [2] (at 50.0 µM), 87.3% (active). Also, the growth inhibition was 1% in experiment [3] (setting [7]); 53% in experiment [3] (setting [8]); 88.5% (active) in experiment [3] (at 50.0 µM); 30% in experiment [4] (setting [7]); 34% in experiment [4] (setting [8]); 54.5% in experiment [4] (at 50.0 µM). Besides, the growth inhibition in experiment [5] (setting [7]) was 5%; in experiment [5] (setting [8]), 66%; in experiment [5] (at 50.0 µM), 84.4% (active); in experiment [6] (setting [7]), -6%; in experiment [6] (setting [8]) it was 64%; in experiment [6] (at 50.0 µM) it was 90.2% (active).
In the case of `O=C1/C(=C/c2ccccc2)CCCc2ccccc21`, the growth inhibition in experiment [1] (setting [7]) was -2%; in experiment [1] (setting [8]), 28%; in experiment [1] (at 50.0 µM), 59.8%; in experiment [2] (setting [7]) it was 7%; in experiment [2] (setting [8]) it was 62%; in experiment [2] (at 50.0 µM), 49.5%. For the same compound, the growth inhibition in experiment [3] (setting [7]) was 14%; in experiment [3] (setting [8]), 79% (active); in experiment [3] (at 50.0 µM), 86% (active); in experiment [4] (setting [7]), -10%; in experiment [4] (setting [8]), 14%; in experiment [4] (at 50.0 µM), 19.7%. Further, the growth inhibition in experiment [5] (setting [7]) is 10%; in experiment [5] (setting [8]), 75% (active); in experiment [5] (at 50.0 µM) it was 74.8% (active); in experiment [6] (setting [7]), 10%; in experiment [6] (setting [8]) it was 73% (active); in experiment [6] (at 50.0 µM) it was 75% (active).
Regarding `COC(=O)c1ccc(/C=C/C2=CC(=O)C=CC2=O)cc1`, the growth inhibition in experiment [1] (setting [7]) is 30%; in experiment [1] (setting [8]), 44%; in experiment [1] (at 50.0 µM), 29.6%; in experiment [2] (setting [7]), 27%; in experiment [2] (setting [8]), 41%; in experiment [2] (at 50.0 µM), 36.5%. In addition, the growth inhibition in experiment [3] (setting [7]) is 27%; in experiment [3] (setting [8]), 57%; in experiment [3] (at 50.0 µM) it was 78.2% (active); in experiment [4] (setting [7]), 18%; in experiment [4] (setting [8]), 28%; in experiment [4] (at 50.0 µM), 58.9%. Further, the growth inhibition is 37% in experiment [5] (setting [7]); 57% in experiment [5] (setting [8]); 75.3% (active) in experiment [5] (at 50.0 µM); 29% in experiment [6] (setting [7]); 57% in experiment [6] (setting [8]); 84.1% (active) in experiment [6] (at 50.0 µM).
In the case of `COc1ccc2c(c1OC)C(C(Cl)(Cl)Cl)N1CCc3cc4c(cc3C1=C2)OCO4` (configuration not stated), the growth inhibition in experiment [1] (setting [7]) was 15%; in experiment [1] (setting [8]), 54%; in experiment [1] (at 50.0 µM), 67.2%; in experiment [2] (setting [7]), 7%; in experiment [2] (setting [8]), 71% (active); in experiment [2] (at 50.0 µM) it was 74.5% (active). Further, the growth inhibition in experiment [3] (setting [7]) is 7%; in experiment [3] (setting [8]) it was 72% (active); in experiment [3] (at 50.0 µM) it was 78.4% (active); in experiment [4] (setting [7]) it was 33%; in experiment [4] (setting [8]), 80% (active); in experiment [4] (at 50.0 µM), 80% (active). Moreover, the growth inhibition in experiment [5] (setting [7]) is 20%; in experiment [5] (setting [8]), 86% (active); in experiment [5] (at 50.0 µM), 80.8% (active); in experiment [6] (setting [7]), 11%; in experiment [6] (setting [8]) it was 66%; in experiment [6] (at 50.0 µM), 62.1%.
On to `COC1(CO)C(=O)N(C)CC(=O)N1C` (configuration not stated), for which the growth inhibition in experiment [1] (setting [7]) is 1%; in experiment [1] (setting [8]), 99% (active); in experiment [1] (at 50.0 µM), 99.3% (active); in experiment [2] (setting [7]), 10%; in experiment [2] (setting [8]), 99% (active); in experiment [2] (at 50.0 µM), 99.7% (active). Moreover, the growth inhibition in experiment [3] (setting [7]) was 5%; in experiment [3] (setting [8]) it was 99% (active); in experiment [3] (at 50.0 µM) it was 99.3% (active); in experiment [4] (setting [7]), -7%; in experiment [4] (setting [8]), 20%; in experiment [4] (at 50.0 µM) it was 99.7% (active). Also, the growth inhibition was 0% in experiment [5] (setting [7]); 99% (active) in experiment [5] (setting [8]); 99.5% (active) in experiment [5] (at 50.0 µM); 1% in experiment [6] (setting [7]); 99% (active) in experiment [6] (setting [8]); 99.3% (active) in experiment [6] (at 50.0 µM).
Take `CN(C)CC(C)(C)/C(=N\Nc1ccccc1)c1ccccc1`: the growth inhibition in experiment [1] (setting [7]) is 6%; in experiment [1] (setting [8]), 82% (active); in experiment [1] (at 50.0 µM), 5.6%; in experiment [2] (setting [7]) it was 3%; in experiment [2] (setting [8]), 86% (active); in experiment [2] (at 50.0 µM), -5.2%. Further, the growth inhibition is 51% in experiment [3] (setting [7]); 95% (active) in experiment [3] (setting [8]); 4.55% in experiment [3] (at 50.0 µM); 25% in experiment [4] (setting [7]); 62% in experiment [4] (setting [8]); 38.9% in experiment [4] (at 50.0 µM). Moreover, the growth inhibition in experiment [5] (setting [7]) is 30%; in experiment [5] (setting [8]), 93% (active); in experiment [5] (at 50.0 µM) it was 98% (active); in experiment [6] (setting [7]) it was 22%; in experiment [6] (setting [8]), 80% (active); in experiment [6] (at 50.0 µM), 33%.
Turning to `COC(=O)c1ccccc1N=NN(C)CC1OC2OC(C)(C)OC2C1OC` (configuration not stated), the growth inhibition in experiment [1] (setting [7]) was 10%; in experiment [1] (setting [8]), 69%; in experiment [1] (at 50.0 µM), 71.2% (active); in experiment [2] (setting [7]), 17%; in experiment [2] (setting [8]), 27%; in experiment [2] (at 50.0 µM) it was 43.2%. Moreover, the growth inhibition is 1% in experiment [3] (setting [7]); 36% in experiment [3] (setting [8]); 74.1% (active) in experiment [3] (at 50.0 µM); -3% in experiment [4] (setting [7]); 20% in experiment [4] (setting [8]); -0.8% in experiment [4] (at 50.0 µM). In addition, the growth inhibition in experiment [5] (setting [7]) is 0%; in experiment [5] (setting [8]), 44%; in experiment [5] (at 50.0 µM) it was 32.6%; in experiment [6] (setting [7]), 4%; in experiment [6] (setting [8]), 61%; in experiment [6] (at 50.0 µM) it was 88% (active).
For `COC(=O)c1ncc(Cl)cc1Cl`, the growth inhibition was 3% in experiment [1] (setting [7]); -4% in experiment [1] (setting [8]); 59.9% in experiment [1] (at 50.0 µM); 0% in experiment [2] (setting [7]); -7% in experiment [2] (setting [8]); 39.8% in experiment [2] (at 50.0 µM). Besides, the growth inhibition in experiment [3] (setting [7]) was 0%; in experiment [3] (setting [8]), -7%; in experiment [3] (at 50.0 µM), 58.8%; in experiment [4] (setting [7]), 7%; in experiment [4] (setting [8]), -7%; in experiment [4] (at 50.0 µM), 22.1%. The growth inhibition in experiment [5] (setting [7]) was 1%; in experiment [5] (setting [8]) it was -19%; in experiment [5] (at 50.0 µM) it was 38.4%; in experiment [6] (setting [7]), 0%; in experiment [6] (setting [8]) it was -1%; in experiment [6] (at 50.0 µM), 46.4%.
In the case of `CCN(CC)CCNc1nc(N)c2nc(-c3ccccc3)c(-c3ccccc3)nc2n1`, the growth inhibition is -4% in experiment [1] (setting [7]); 51% in experiment [1] (setting [8]); 95.3% (active) in experiment [1] (at 50.0 µM); -3% in experiment [2] (setting [7]); 22% in experiment [2] (setting [8]); 15.5% in experiment [2] (at 50.0 µM). For the same compound, the growth inhibition in experiment [3] (setting [7]) was -4%; in experiment [3] (setting [8]), 36%; in experiment [3] (at 50.0 µM) it was 90.5% (active); in experiment [4] (setting [7]) it was -1%; in experiment [4] (setting [8]), 5%; in experiment [4] (at 50.0 µM), 27.6%. Besides, the growth inhibition in experiment [5] (setting [7]) was -22%; in experiment [5] (setting [8]) it was 36%; in experiment [5] (at 50.0 µM) it was 61.7%; in experiment [6] (setting [7]), -5%; in experiment [6] (setting [8]), 56%; in experiment [6] (at 50.0 µM), 85.8% (active).
